# Sampled rows, rich in hits. Any-hit rate of the full collection: about 1.3%.
# BRCA1 expr act: activators of BRCA1 expression. 1.1% of 380,000 active. AID 624202. Potency, µM (series often up to 46.1 µM), for inactives: at the top dose activation, hits mostly activators. MCF7-BRCA1-FFLuc reporter, luminescence, 48 h; response scale: scaled: vehicle 0%, 10 µM genistein 100%; also: nearly all actives have a fitted effect of over 80% in size
#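 Activators of BRCA1 expression were detected as increased firefly luciferase luminescence in engineered MCF7 cells after 48 h compound incubation. Signals were scaled to genistein 10 microM as full activation.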
# EPAC1 agonist: agonists of human EPAC1; Potency, µM (highest dose often 154 µM), for the others: at the top dose activation, hits mostly activators; 0.073% of 360,000 active; AID 720707; EPAC1 agonist qHTS, biochemical assay; response scale: 100% = response to 6.5 mM cAMP; O95398; also: nearly all actives have a fitted effect of over 60% in size
# Target sequence (O95398 whole entry, looked up): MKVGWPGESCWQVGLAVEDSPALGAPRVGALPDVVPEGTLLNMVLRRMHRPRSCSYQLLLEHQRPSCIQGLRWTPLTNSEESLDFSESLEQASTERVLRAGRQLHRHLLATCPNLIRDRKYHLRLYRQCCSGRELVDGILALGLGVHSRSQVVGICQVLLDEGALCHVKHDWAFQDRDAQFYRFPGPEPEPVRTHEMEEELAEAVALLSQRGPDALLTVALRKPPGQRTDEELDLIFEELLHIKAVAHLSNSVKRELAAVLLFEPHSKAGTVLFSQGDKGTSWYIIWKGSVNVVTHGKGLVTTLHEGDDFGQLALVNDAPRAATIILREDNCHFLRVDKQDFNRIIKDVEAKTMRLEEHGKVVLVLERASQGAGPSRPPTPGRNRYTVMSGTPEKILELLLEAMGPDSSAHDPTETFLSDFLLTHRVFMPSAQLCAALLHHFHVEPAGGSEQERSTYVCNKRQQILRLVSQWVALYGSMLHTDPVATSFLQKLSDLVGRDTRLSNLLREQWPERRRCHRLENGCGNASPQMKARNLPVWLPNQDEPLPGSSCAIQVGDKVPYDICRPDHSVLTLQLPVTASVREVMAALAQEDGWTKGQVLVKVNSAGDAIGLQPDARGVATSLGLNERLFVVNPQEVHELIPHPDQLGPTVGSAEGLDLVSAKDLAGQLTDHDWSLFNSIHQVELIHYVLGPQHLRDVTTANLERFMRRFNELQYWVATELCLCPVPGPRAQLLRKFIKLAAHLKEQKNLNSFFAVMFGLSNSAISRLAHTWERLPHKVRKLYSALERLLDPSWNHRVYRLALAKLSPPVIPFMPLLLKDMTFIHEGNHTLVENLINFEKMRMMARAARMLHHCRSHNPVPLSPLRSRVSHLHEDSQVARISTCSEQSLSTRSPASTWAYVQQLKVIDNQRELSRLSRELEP
#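 Fluorescent GDP-exchange assay: 100 nM EPAC1 with 250 nM Rap1B preloaded with BODIPY-GDP and 50 uM GDP; compounds tested as concentration series, 5 min at room temperature, then read every 5 min for 30 min (ex 480/em 540 nm); normalized to 6.5 mM cAMP.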
# EPAC2 antag: antagonists of human EPAC2. Q8WZA2. EPAC2 GEF exchange of Rap1B-BODIPY-GDP, fluorescence. Potency, µM (highest dose often 114 µM), without a hit: top-dose activity, negative = inhibition, usual class: inhibitors. 0.18% of 360,000 active. AID 720708; also: % is scaled to controls: 0 for no effect and ±100 for the full control effect; nearly all actives have a fitted effect of over 45% in size
# EPAC1 antag: antagonists of human EPAC1. EPAC1 GEF assay, Rap1b-BODIPY-GDP exchange fluorescence. Potency, µM (highest dose often 115 µM), without a hit: top-dose activity change, negative = inhibition, actives largely listed as inhibitors. 0.14% of 360,000 active;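 also: plate controls were vehicle for no effect and positive control for full effect; nearly all actives have a fitted effect of over 50% in size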
# EPAC2 ag: agonists of human EPAC2 (RAPGEF4). Potency, µM (top dose mostly 154 µM), without a hit: at the top dose activation, hits mostly activators. EPAC2 activation, biochemical qHTS; response scale: 100% = 6.5 mM cAMP response. Q8WZA2. 0.079% of 360,000 active; also: nearly all actives have a fitted effect of over 50% in size
#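 Compounds were added across a concentration range to EPAC2 (100 nM), RAP1B-BODIPY-GDP (250 nM) and GDP (50 uM). After 5 min at room temperature, fluorescence was recorded at 5-min intervals for 30 min.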
# RGS4 inhibitor: blocks human RGS4-accelerated GTP hydrolysis | P49798 | Transcreener GDP fluorescence polarization, RGS4-accelerated GTP hydrolysis | Potency, µM (titrated, usually from 114 µM), for inactives: at the top dose activity change, negative = inhibition, actives largely listed as inhibitors | 0.039% of 390,000 active; also: % is scaled to controls: 0 for no effect and ±100 for the full control effect; nearly all actives have a fitted effect of over 75% in size
#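 MLSMR compounds (23 nl, pin-transferred) preincubated 10 min at room temperature with a 500nM (2x) first reagent, then RGS4 at 900nM (2x) plus Transcreener GDP mix added; fluorescence polarization (620/688 nm) read before and after 90 min at 30 °C.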
# * marks the source's active call; other numbers are inactive results; ? = inconclusive; / = not tested or not shown; ! = not confirmed by another sample; [ ] = remark or other dose. Calls follow the shape of the dose curve; as a rule, active = well fitted curve in the direction sought with a large enough effect; inconclusive = small, poorly fitted or top-dose-only effect, or another doubt; inactive = no such curve, though single readings can be large; an effect the other way counts as inactive or inconclusive. Potency is read from the fitted curve at half-maximal effect.
SMILES,BRCA1 expr act,EPAC1 agonist,EPAC2 antag,EPAC1 antag,EPAC2 ag,RGS4 inhibitor
COC(=O)CCNC(=O)c1ccc2nc(Cc3ccc(OC)c(OC)c3)oc2c1,?,3.9%,1.1%,7.0%,20.0%,7.7%
O=C(O)CC(C(=O)O)N1C(=O)/C(=C/C=C/c2ccco2)SC1=S (configuration not stated),0.1%,15.8%,21.8%,-25.6%,9.5%,?
O=C1Nc2ccc(I)cc2C1=Cc1cc(Br)c(O)c(Br)c1,-44.3%,/,/,/,/,/
O=C(CCSc1ccccc1)Nc1ccc(OCc2ccccc2)cc1,11.2µM*,-8.1%,?,-11.3%,-19.8%,8.2%
COc1ccccc1OCc1cc(-c2ccccc2)no1,2.82µM*,3.5%,-12.1%,-4.7%,6.8%,0.4%
CCOC(=O)C1(Cc2ccccc2)CCCN(C(=O)COc2ccccc2OC)C1 (configuration not stated),10µM*,-9.7%,1.3%,2.2%,-2.8%,/
COc1ccccc1NC(=O)CN1CCCCCC1,0.0%,6.8%,0.5%,-4.9%,5.7%,-4.1%
CCOC(=O)c1sc(N)c(C(=O)Nc2ccccc2)c1C,12.6µM*,13.1%,-5.9%,5.5%,-0.1%,?
Cc1ccc2c(c1)COc1c3ccc(C(=O)N4CCCCC4)cc3nn1-2,4.47µM*,-4.1%,8.1%,-14.7%,-3.7%,-9.8%
CC1Sc2ccc(C(=O)OCc3ccccc3Cl)cc2NC1=O (configuration not stated),6.31µM*,50.1µM*,2.8%,-0.2%,0.4%,-18.6%
Cc1ccc(-c2nc3ccsc3c(=O)o2)cc1,12.6µM*,0.0%,1.1%,-7.3%,6.2%,-6.9%
CCOC(=O)c1ccc2nc3c(cc2c1)CCS3,10µM*,4.8%,12.4%,13.8%,5.6%,-17.9%
O=C1c2cccc3c(N4CCCCC4)ccc(c23)C(=O)N1c1cccc(O)c1,43.0%,?,78.8%,59.4%,100µM*,1.4%
COc1ccc(CN(C)C[C@H]2Oc3c(NC(=O)Nc4ccccc4)cccc3C(=O)N([C@H](C)CO)C[C@@H]2C)cc1,-23.2%,-20.9%,-25.6%,-9.7%,-3.9%,-1.7%
COc1ccccc1-c1nnc(NC(=O)CSc2nncn2C)s1,10µM*,11.1%,1.9%,1.6%,-2.6%,-16.5%
S=C(NCCc1ccccc1)Nc1ccccn1,10µM*,-3.7%,-0.9%,-7.0%,1.0%,-28.4%
O=C(NCC1CCCO1)C1CCN(C(=O)c2ccc(Cl)cc2)CC1 (configuration not stated),-61.6%,0.8%,6.3%,-6.4%,0.9%,-6.5%
COc1ccc(C(=O)/C=C(\C)Nc2ccc3c(c2)OCO3)cc1,?,4.4%,0.4%,2.9%,22.3%,5.3%
Oc1c(Br)cc(/C=N/Nc2nncc3ccccc23)cc1Br,8.91µM*,4.7%,-1.5%,1.9%,-7.1%,6.0%
Cc1ccn2cc(-c3cnoc3C)nc2c1,10µM*,-3.8%,2.5%,3.2%,3.7%,-20.6%[11.4 µM]
COc1ccc(NC(=O)NCc2ccc3c(c2)OCO3)cc1,26.1%,-2.6%,0.5%,-1.7%,7.2%,12.3%
O=C(NCCCN1CCOCC1)c1cc2c(s1)CCCC2,54.9%,-3.5%,-23.1%,0.3%,-82.5%[15.6 µM],1.8%
CC(=O)NC(c1ccccc1)c1c(O)ccc2ccccc12 (configuration not stated),-24.8%,3.9%,39.8µM*,-4.0%,1.2%,3.8%
COc1cccc(-c2cc(C(=O)Nc3ccc(F)cc3)[nH]n2)c1,/,/,/,/,/,10.3%
COc1cccc(C(=O)Nc2ccc(F)c(F)c2F)c1,3.55µM*,4.9%,1.4%,-21.3%,2.5%,11.0%
SMILES,BRCA1 expr act,EPAC1 agonist,EPAC2 antag,EPAC1 antag,EPAC2 ag,RGS4 inhibitor
CCCCOc1ccc(C2(C)CC(=O)NC2=O)cc1 (configuration not stated),12.6µM*,3.8%,11.2%,-2.8%,12.3%,-28.9%
COCCCn1c(=O)/c(=C\c2cccc(OC)c2OC)s/c1=C(/C#N)C(=O)Nc1ccc(C(=O)O)cc1,6.8%,-0.4%,25.9%,?,17.8%,3.0%[11.4 µM]
O=S(=O)(O)c1cc(Cl)cc(N=Nc2ccc(O)cc2O)c1O,-52.1%,1.4%,?,-30.9%,12.1%,-25.4%
Cc1cc2ccccc2cc1C(=O)c1ccccc1,-2.3%,7.5%,8.91µM*,-13.1%,18.4%,15.0%
O=C(CCN1CCN(c2ccccc2)CC1)N/N=C/c1ccc(O)c(O)c1O,4.3%,6.3%,1.3%,79.4µM*,5.1%,?
COc1cc(/C=N/n2cnnc2)ccc1OCc1ccc(C)cc1,10µM*,2.2%,-6.9%,-11.6%,6.1%,-8.1%
CC1CCc2c(C(=O)NCc3ccccn3)csc2C1 (configuration not stated),11.2µM*,-15.8%,-1.9%,-17.9%,3.6%,13.9%
O=[N+]([O-])c1cc(/C=N/O)ccc1Oc1cccc(Cl)c1,-3.2%,-2.1%,7.4%,-27.4%,13.0%,18.4%
O=C(Nc1ccc(N2CCOCC2)cc1)c1cccc(-n2cnnc2)c1,16.6%,-12.3%,1.6%,4.2%,11.9%,10.6%
O=C(NCCc1cccs1)c1ccc(Cl)cc1,?,-0.8%,-8.8%,-11.8%,17.8%,11.7%
Cc1nnc(-c2ccc(N3CCOCC3)c([N+](=O)[O-])c2)o1,23.6%,-6.4%,0.3%,-9.6%,0.5%,-24.3%
COC(=O)c1ccc(NC(=O)c2cccc(OC)c2)cc1,2.51µM*,-3.4%,-3.7%,-0.3%,-3.5%,-1.3%
COc1cc(C=NNc2ccc(S(=O)(=O)Nc3ccccc3C(=O)O)cc2[N+](=O)[O-])ccc1O,-8.8%,-4.4%,?,89.1µM*,-16.3%,-18.4%
Cc1ccc(NC(=O)c2cc(C)on2)cc1,5.01µM*,8.4%,2.3%,-5.5%,9.8%,31.2%
CC(=O)Nc1cnc(-c2cc(C)c(O)c(C)c2)cn1,8.91µM*,-5.8%,5.1%,-4.9%,15.8%,/
Cc1cc(C)nc(CCNC(=O)C2CCC(=O)N(Cc3ccccc3F)C2)n1 (configuration not stated),-2.7%,5.0%,2.9%,0.5%,3.0%,-19.6%
Cc1cccc(/C=N/N2CCN(c3ccccc3)CC2)c1,?,8.8%,-0.1%,-11.7%,11.1%,2.5%
CCCC(=O)N1CCN(c2ccc(NC(=O)c3ccc4c(c3)OCCO4)cc2)CC1,-13.8%,-0.8%,-1.9%,19.1%,17.9%,21.2%
COc1ccc2oc(=N)c(C(=O)Nc3ccccc3Cl)cc2c1,4.47µM*,-1.9%,7.0%,-9.4%,0.1%,-16.2%
O=C(CSc1nc2ccc(Cl)cc2o1)NCc1ccc2c(c1)OCO2,-24.5%,-18.0%,-11.8%,1.9%,-2.4%,0.0%
O=C(COc1ccc(S(=O)(=O)N2CCOCC2)cc1Cl)NCCN1CCOCC1,-1.4%,3.7%,1.1%,-1.9%,2.3%,14.7%

# Screens (PubChem BioAssay)
